Nrf2 ARE act: Nrf2 pathway activation; AREc32 ARE-luciferase reporter (MCF7-derived line), luminescence, 24 h; Potency, µM (titrated, usually from 46.1 µM), for inactives: top-dose activation, usual class: activators; actives 0.31% (n = 410,000); AID 624171; also: potency is read from the fitted curve at half-maximal effect; % of control where 0% means no effect; nearly all actives have a fitted effect of over 65% in size
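Luminescent ARE reporter assay in AREc32_Fluc cells: overnight plating at 37 deg C, 24 hr compound incubation, Steady-Glo added, 30 min RT before reading.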
Nrf2 block: Nrf2 pathway inhibition; A549 ARE-Fluc reporter, luciferase luminescence, 18-24 h; Potency, µM (highest dose often 46 µM), for inactives: top-dose activity change, negative = inhibition, most hits filed as inhibitors; actives 2.1% (n = 360,000); also: potency is read from the fitted curve at half-maximal effect; % is scaled to controls: 0 for no effect and ±100 for the full control effect; nearly all actives have a fitted effect of over 60% in size
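Nrf2 activity is the BugLite luminescence, read 15 min after reagent at room temperature, following CellTiter-Fluor cytotoxicity readout (30 min, 37C). Compound titrations were applied for 18-24 h to 5000 A549 ARE_Fluc cells/well in 5% FBS OPTI-MEM.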
A549 tox: counter-screen for Nrf2 inhibitors: cytotoxicity in A549 cells; actives 0.16% (n = 390,000); A549 ARE-Fluc cells, CellTiter-Fluor viability, 18-24 h; Potency, µM (series often up to 46 µM), without a hit: at the highest dose activity change, negative = cytotoxicity, actives largely listed as inhibitors; AID 504648; also: potency is read from the fitted curve at half-maximal effect; % is scaled to controls: 0 for no effect and ±100 for the full control effect
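Cytotoxicity counterscreen: CellTiter-Fluor fluorescence was measured in A549 ARE_Fluc cells after 18-24 h of compound exposure in a concentration series. The subsequent BugLite luminescent read reports ARE-luciferase activity.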
IL2 activator: activators of IL-2; IL-2 activation reporter assay, cell-based qHTS; stimulated with anti-CD3/CD4/CD28 beads; in transgenic mouse T cells; activation, % (series mostly up to about 46 µM); actives 0.065% (n = 360,000); AID 652025; in the data active = activation above about 50%; inconclusive = mostly about 30% to 49%; also: 0% is about no effect
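Unstimulated transgenic mouse T cells preincubated 60 min with compound, then stimulated with anti-CD3/anti-CD4-coated beads plus anti-CD28 for 18 h at 37 degrees C. IL-2 response read as EGFP and DsRed fluorescence by plate cytometry.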
p53 reactivator: re-activators of mutant p53; actives 0.063% (n = 320,000); H1299 p53-A138V BP100-luciferase reporter, luminescence, 24 h; Potency, µM (titrated, usually from 92.2 µM), for the others: top-dose activity change, positive = activation, most hits filed as activators; also: potency is read from the fitted curve at half-maximal effect; % of control where 0% means no effect; nearly all actives have a fitted effect of over 45% in size
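p53-null H1299 cells stably carrying temperature-sensitive p53-A138V and a BP100-luciferase reporter were pinned with compounds (4-point, 1:5 series) and held 24 hrs at 37 deg C. Luminescence was read 10 min after detection reagent.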
BRCA1 expr up: increases BRCA1 expression; MCF7-BRCA1-FFLuc reporter, luminescence, 48 h; response scale: scaled: vehicle 0%, 10 µM genistein 100%; Potency, µM (titrated, usually from 46.1 µM), without a hit: top-dose activation, hits mostly activators; actives 1.1% (n = 380,000); also: potency is read from the fitted curve at half-maximal effect; nearly all actives have a fitted effect of over 80% in size
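Luminescence from a BRCA1-driven firefly luciferase in MCF7 cells was the read-out, taken 15 min after substrate addition following 48 h compound exposure at 37 °C. Data were normalized to a 10 microM genistein control and DMSO vehicle.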
Numbers without * were called inactive; ? = inconclusive; nt = no result given. Rows were chosen to be rich in hits. Some 3.2% of all compounds tested hit in one or more screens of this group. Unless noted, calls follow the shape of the dose curve; as a rule, active = well fitted curve in the direction sought with a large enough effect; inconclusive = small, poorly fitted or top-dose-only effect, or another doubt; inactive = no such curve, though single readings can be large; an effect the other way counts as inactive or inconclusive.

SMILES	Nrf2 ARE act	Nrf2 block	A549 tox	IL2 activator	p53 reactivator	BRCA1 expr up
O=c1[nH][nH]cc1C=Nc1ccc(Cl)cc1Cl	0%	5%	0%	1	-4%	-9%
CC(C)n1c(SCC(=O)Nc2nc3c(s2)CCCC3)nc2c1c(=O)n(C)c(=O)n2C	-1%	23µM*	-16%	0	-25%	-49%
O=C(Cc1csc(-c2ccc(Cl)cc2)n1)Nc1cccc(S(=O)(=O)NC2=NCCC2)c1	1%	23µM*	?	0	-6%	-5%
COc1cc(CNCc2ccccn2)ccc1OCc1ccc(Cl)c(Cl)c1	8%	2%	6%	-2	11%	20µM*
O=C(CNC(=O)c1ccccc1F)N/N=C/c1cccs1	0%	3%	0%	-4	15%	10µM*
CCc1ccc(-n2cc(-c3ccc(F)cc3)[n+]3c2SCCC3)cc1	6%	?	2%	0	-1%	-71%
O=C(Nc1nc(-c2ccccn2)cs1)c1ccc([N+](=O)[O-])o1	11µM*	5%	-6%	-3	?	-72%
CC(C)OC(=O)c1cn(-c2ccccc2)nc1-c1ccco1	3.2µM*	-10%	1%	0	?	-61%
COC(=O)c1ccc2nc(NC(=O)CSCC(=O)OCC(=O)c3ccccc3)sc2c1	0%	12%	2%	-3	?	9%
COc1ccc(N=C2S/C(=C\c3cc(C)n(C)c3C)C(=O)N2CC(C)C)cc1	6%	-18%	-20%	-5	-8%	-43%
CCOc1ccc(C(=O)CSc2nc3cc(C(=O)NC4CCCC4)ccc3c(=O)n2CC2CCCO2)cc1 (configuration not stated)	0%	?	20%	nt	nt	0%
COc1ccccc1-c1noc(CSc2nnc(Cc3ccccc3)n2-c2ccc(C)c(C)c2)n1	-3%	23µM*	?	nt	nt	nt
C/C(=N\NC(=O)c1nn(C)c(C)c1Br)c1ccc(NC(=O)C2CCCC2)cc1	-1%	8%	-10%	-1	23%	5µM*
COc1ccc(OCC(=O)Nc2cccc(-c3nc4ccccc4s3)c2C)cc1	-2%	-24%	-23%	nt	nt	nt
Cc1ccccc1-c1nnc(-c2cccs2)o1	11µM*	99%	3%	1	15%	4%
CN1CCS/C1=C/C=C1\SC(=S)N(CC(=O)O)C1=O	-1%	-7%	-17%	-1	2%	3%
CC(=O)Oc1ccc2ccccc2c1C(NC(=O)Cc1ccccc1)c1ccc(Cl)cc1 (configuration not stated)	2%	21µM*	?	-3	-4%	-89%
O=C(CSc1cn(CCNC(=O)c2ccc3ccccc3c2)c2ccccc12)NCc1ccco1	6%	23µM*	-27%	-3	1%	-42%
O=C(N/N=C\c1cccc(OC(=O)c2ccco2)c1)c1ccc2c(c1)OCO2	0%	2.3µM*	-2%	-1	?	81%
CCN(CC)C(=O)c1sc2c(c1C)c(=O)n(CCc1ccccc1)c(=O)n2Cc1cc(C)ccc1C	-1%	nt	-3%	nt	nt	nt
COCCNc1oc(/C=C/c2ccc(F)cc2)nc1C#N	8%	24%	0%	nt	nt	nt
O=C(c1ccc2c(c1)N(Cc1ccc(Cl)cc1)C(=O)c1ccccc1S2(=O)=O)N1CCCCCC1	1%	?	-13%	nt	nt	-56%
CC1CCc2c(sc(NC(=O)c3ccco3)c2C(=O)O)C1 (configuration not stated)	13%	?	?	-2	?	20%
COc1cccc(NC(=O)Nc2cccc(C)n2)c1	18%	17%	-1%	-3	9%	13µM*
CN(CC(=O)NCc1ccccc1)CC(=O)Nc1ccc(Cl)c(C(F)(F)F)c1	3%	-15%	-1%	0	-4%	-28%
SMILES	Nrf2 ARE act	Nrf2 block	A549 tox	IL2 activator	p53 reactivator	BRCA1 expr up
COc1cccc(-c2cnc(C(O)c3ccccc3)[nH]2)c1 (configuration not stated)	1%	nt	nt	0	nt	11µM*
CC(C)c1nnc(NC(=O)COc2ccc3c(c2)OCO3)s1	5%	?	-13%	0	?	11µM*
Cc1ccc(Cn2c(=O)n(CCc3ccccc3)c(=O)c3c(C)c(C)sc32)cc1	0%	-11%	2%	nt	nt	nt
C/C(=N/NC(=O)c1ccoc1C)c1ccc(NC(=O)C2CCCC2)cc1	0%	?	11%	-1	?	5.6µM*
CCN(CC)CCn1nc(C)nc1-c1ccccc1O	-2%	-26%	3%	-1	1%	-2%
O=C(CSc1nc2cc(Cl)ccc2s1)NCC1CCCO1 (configuration not stated)	3%	12µM*	-10%	0	-3%	19%
COc1ccc(OC)c(CC2C(=O)Nc3ccc(Br)cc32)c1 (configuration not stated)	-1%	23µM*	0%	nt	nt	nt
O=C(COc1ccccc1Br)NCc1ccccn1	0%	15%	-3%	-2	6%	11µM*
CC(C)(C)NC(=O)COC(=O)c1snc(C(=O)NC2CCCCC2)c1N	-1%	?	-22%	-3	17%	-50%
CCn1c(C(=O)N2CCC(C(=O)NCCc3ccc(OC)cc3OC)CC2)cc2sccc21	2%	?	1%	nt	nt	nt
COc1ccc(Cl)cc1NC(=O)CSc1cn(CC(=O)N2CCCCCC2)c2ccccc12	1%	26µM*	-7%	nt	nt	nt
CCCC1=Nc2cc(C(=O)NCc3ccccc3)ccc2Sc2ccccc21	-1%	-22%	-10%	nt	nt	nt
CC(C)c1ccc(C2C3=C(CC(C)(C)CC3=O)NC3=C2C(=O)c2ccccc23)cc1 (configuration not stated)	0%	23µM*	16µM*	-1	-5%	-87%
Cc1ccccc1-c1n[nH]c(=S)n1/N=C/C=C/c1ccco1	13µM*	?	-4%	1	-4%	-17%
CCCNC(=O)c1cnn2c(C(F)F)cc(-c3ccccc3)nc12	-1%	23µM*	?	nt	nt	-33%
CC(=O)Nc1cccc(S(=O)(=O)N2CCCN(S(=O)(=O)c3ccc4c(c3)OCCO4)CC2)c1	nt	15µM*	-12%	nt	nt	nt
O=C(NCc1ccccn1)Nc1cccc(Cl)c1Cl	2%	7%	3%	1	10%	10µM*
CCS(=O)(=O)c1ncc(Cl)c(C(=O)NCc2ccc(OC)cc2)n1	-5%	nt	?	nt	nt	nt
O=C(CCSc1nc(-c2ccco2)cc(C(F)(F)F)n1)Nc1cccc(O)c1	1%	5%	3%	nt	nt	nt
CC(C)(C)c1ccc(C(=O)Nc2nnc(SCC(=O)NCC3CCCO3)s2)cc1 (configuration not stated)	0%	10µM*	-10%	-4	18%	-43%

Source: PubChem
